Drawing on paper PMC8384837, “Expanding the binding specificity for RNA recognition by a PUF domain”, this text covers binding signal for six sequences.

PUM1 PUF domain R7-RNK, sequence (Q14671 828-1176 S1079R/E1083K): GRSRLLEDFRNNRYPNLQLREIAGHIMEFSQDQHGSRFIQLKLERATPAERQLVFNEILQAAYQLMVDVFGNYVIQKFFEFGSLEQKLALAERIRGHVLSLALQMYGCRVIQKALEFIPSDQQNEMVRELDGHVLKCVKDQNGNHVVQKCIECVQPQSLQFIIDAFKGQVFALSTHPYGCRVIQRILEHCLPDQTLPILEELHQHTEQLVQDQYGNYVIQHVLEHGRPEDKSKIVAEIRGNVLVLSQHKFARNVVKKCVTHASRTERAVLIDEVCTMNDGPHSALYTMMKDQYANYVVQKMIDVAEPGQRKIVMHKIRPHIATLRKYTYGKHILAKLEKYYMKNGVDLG

The target in one assay is PUM1 PUF domain R1-RWT (Homo sapiens, UniProt Q14671 828-1176, S863R;R864W;Q867T). The assay can be described thus: yeast three-hybrid, YBZ-1, SC-Leu-His + 0.5 mM 3-AT, 4 days. The note with it: tags: N-Gal4 AD-HA kept; label: inside an RPR1-promoter hybrid RNA with tandem MS2 sites; ssRNA. In a few lines: (§1)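 Pumilio-1 PUF domain libraries, randomized at the three base-contacting residues of each repeat, were co-expressed with matching RNA elements from a centromeric plasmid in strain YBZ-1, which carries a LexA–MS2 coat fusion and a HIS3 reporter. Transformants grew for four days on SC-Leu (input) or on SC-Leu-His + 0.5 mM 3-AT (selection), and the repeat regions were PCR-amplified and Illumina-sequenced. The interaction score is the log change in variant frequency from input to selection. That logarithm is base 2, with a pseudocount of 1 where a variant was absent.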
PUM1 PUF domain R1-RWT, sequence (Q14671 828-1176 S863R/R864W/Q867T): as the sequence (Q14671 828-1176 S1079R/E1083K) above, with S36R, R37W, Q40T, R252S, K256E counted along it
In the case of “GGCUAGAACUAGUGGAUCCCCCGGCGCCCGGCGGCUCGAGCCCGGGUAAGUGUAAAUCGUCUGCAUGCCGCCGGGCGCCAUGCCUGCAGGUCGACUCUAGAAAACAUG”, the binding signal was 5.45 log2 enrichment (interaction score).

As for “GGCUAGAACUAGUGGAUCCCCCGGCGCCCGGCGGCUCGAGCCCGGGUAAGUGUAAAUGGUCUGCAUGCCGCCGGGCGCCAUGCCUGCAGGUCGACUCUAGAAAACAUG”, the binding signal was 0.98 log2 enrichment (interaction score).

Regarding “GGCUAGAACUAGUGGAUCCCCCGGCGCCCGGCGGCUCGAGCCCGGGUAAGUGUAAAUUGUCUGCAUGCCGCCGGGCGCCAUGCCUGCAGGUCGACUCUAGAAAACAUG”, the binding signal is 4.77 log2 enrichment (interaction score).

Another assay has as its target PUM1 PUF domain R7-RNK (Homo sapiens, UniProt Q14671 828-1176, S1079R;E1083K). The description is as above. Conditions: tags: N-Gal4 AD-HA kept; label: inside an RPR1-promoter hybrid RNA with tandem MS2 sites; ssRNA. In a few lines:
as §1
For the sequence “GGCUAGAACUAGUGGAUCCCCCGGCGCCCGGCGGCUCGAGCCCGGGUAAGUCUAAAUAGUCUGCAUGCCGCCGGGCGCCAUGCCUGCAGGUCGACUCUAGAAAACAUG”, the binding signal was 3.45 log2 enrichment (interaction score).

As for “GGCUAGAACUAGUGGAUCCCCCGGCGCCCGGCGGCUCGAGCCCGGGUAAGUGUAAAUAGUCUGCAUGCCGCCGGGCGCCAUGCCUGCAGGUCGACUCUAGAAAACAUG”, the binding signal was 2.47 log2 enrichment (interaction score).

Consider “GGCUAGAACUAGUGGAUCCCCCGGCGCCCGGCGGCUCGAGCCCGGGUAAGUAUAAAUAGUCUGCAUGCCGCCGGGCGCCAUGCCUGCAGGUCGACUCUAGAAAACAUG”, for which the binding signal is 2.99 log2 enrichment (interaction score).
